Assay results reported in PubChem BioAssay AID504339 (National Center for Advancing Translational Sciences (NCATS), 2011).
Among all 390,000 compounds or so, about 17,000 (4.4%) were called active. Not shown: some 8% with an inconclusive outcome. Many of the other results were omitted from the sample, so actives are more common in it than they were. Unmarked numbers belong to inactive results. The call rests on the fitted dose curve; in most records, active means well fitted inhibition curve with a large enough effect; inconclusive means small, poorly fitted or top-dose-only effect; inactive means no such curve, though single readings can be large or run the other way.

Target: Lysine-specific demethylase 4A (Homo sapiens) (UniProt O75164)
Sequence (O75164 whole entry, looked up, the tested form may be a part): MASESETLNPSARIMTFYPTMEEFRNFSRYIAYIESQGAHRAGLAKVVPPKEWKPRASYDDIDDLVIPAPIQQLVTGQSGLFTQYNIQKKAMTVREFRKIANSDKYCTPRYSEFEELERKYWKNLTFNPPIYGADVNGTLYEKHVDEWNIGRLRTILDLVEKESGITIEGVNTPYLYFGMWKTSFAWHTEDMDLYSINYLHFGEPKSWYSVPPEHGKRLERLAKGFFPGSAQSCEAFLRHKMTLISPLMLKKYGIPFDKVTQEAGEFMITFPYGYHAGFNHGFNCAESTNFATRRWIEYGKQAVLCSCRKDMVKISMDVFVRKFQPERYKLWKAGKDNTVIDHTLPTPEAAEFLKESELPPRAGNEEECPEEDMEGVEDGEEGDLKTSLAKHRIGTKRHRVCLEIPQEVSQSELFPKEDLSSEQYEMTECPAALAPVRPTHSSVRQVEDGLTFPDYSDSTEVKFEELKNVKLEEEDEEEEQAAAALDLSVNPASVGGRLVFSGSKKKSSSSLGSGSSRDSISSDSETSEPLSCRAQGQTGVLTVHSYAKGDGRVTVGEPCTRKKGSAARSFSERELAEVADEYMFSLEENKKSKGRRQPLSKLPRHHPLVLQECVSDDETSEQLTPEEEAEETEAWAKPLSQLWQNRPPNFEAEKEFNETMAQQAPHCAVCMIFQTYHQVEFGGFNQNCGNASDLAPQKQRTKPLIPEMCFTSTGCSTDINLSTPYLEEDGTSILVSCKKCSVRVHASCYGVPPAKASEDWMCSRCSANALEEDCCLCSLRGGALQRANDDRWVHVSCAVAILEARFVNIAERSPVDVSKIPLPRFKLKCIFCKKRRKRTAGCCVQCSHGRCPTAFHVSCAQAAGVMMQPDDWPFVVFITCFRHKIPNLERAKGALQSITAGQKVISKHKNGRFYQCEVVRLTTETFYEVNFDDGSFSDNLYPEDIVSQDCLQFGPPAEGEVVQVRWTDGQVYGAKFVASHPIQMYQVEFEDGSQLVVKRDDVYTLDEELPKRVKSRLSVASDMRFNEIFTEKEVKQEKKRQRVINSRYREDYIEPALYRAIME
Assay: qHTS Assay for Inhibitors of JMJD2A-Tudor Domain; further: nearly all actives have a fitted effect of over 50% in size
Settings: AlphaScreen JMJD2A-Tudor / H3K4me3 peptide binding; series mostly up to 114 µM; activity change, negative = inhibition: at the top concentration
Text: JMJD2A is a jumonji-domain-containing lysine demethylase that uses Fe(II) together with 2-OG to effect oxidative demethylation of histones. Methylation is one of many […] modification that affect epigenetic transcription. […] It is proposed that the functions of JmjD2A binding to the histones, is to maintain marks after they are installed and to spread the modifications by […], establishing a self-propagating cycle for rapid methylation over a large area of chromatin. […] Thus, small molecule targeting of the JMJD2A-tudor domain interaction with its target methylhistone mark is expected to enable sophisticated experiments probing the fine regulatory pathways leading to selective demethylation of a given methyllysine locus based on the methylation state of adjacent histone marks. A quantitative high throughput AlphaScreen has been developed to identify small molecule inhibitors based on a protocol published by NCGC and SGC [4].
Although AlphaScreen has significant advantages with its utility in a variety of epigenetic target assays, the primary screening data provided in this deposition should be used with caution due to the prevalence of screening artifacts. The top compound concentration tested was high (>100uM) in this assay, which increases number of actives and potential artifacts. An AlphaScreen counterscreen is highly recommended to be run against any putative actives to eliminate non-specific artifacts. Alternatively, one can use other AlphaScreen assays in PubChem to filter out promiscuous hits.
[1] Lee, J. et al. Distinct binding modes specify the recognition of methylated histone H3K4 and H4K20 by JMJD2A-tudor. Nat Struct Mol Biol. 15(1); 109-11. 2008. PMID: 18084306
[2] Yasgar, et al. Compound Management for Quantitative High-Throughput Screening. JALA. 2008 Apr;13(2):79-89. PMID: 18496600
[3] Inglese, et al. Quantitative high-throughput screening: a titration-based approach that efficiently identifies biological activities in large chemical libraries. Proc Natl Acad Sci. 1;103(31):11473-8. 2006. PMID: 16864780
[4] Quinn et al. A homogeneous method for investigation of methyl-dependent protein-protein interactions in epigenetics. Nucleic Acids Res., 38(2):e11. 2010. PMID: […]
[5] Baell,Holloway. New substructure filters for removal of pan assay interference compounds (PAINS) from screening libraries and for their exclusion in bioassays. J Med Chem. 53(7):2719-40. 2010. PMID: 20131845
NIH Molecular Libraries Probe Production Network [MLPCN]
NIH Chemical Genomics Center [NCGC]
Structural Genomics Consortium (SGC)
To each well of a 1,536w plate, 2ul of JMJD2A-Tudor (final 100nM) and 1ul biotinylated histone peptide methylated at Lys4 [b-H3(1-18)K4me3] (final 50nM) were added in 1x PBS buffer, pH 7.4, containing 0.01% Tween-20, using a nanoliter dispenser. Formation of a protein-peptide complex proceeded at room temperature for 30 min. A Kalypsys pin-tool transferred 23nl of library compound solution in DMSO to each well. Following a 30 min incubation of the protein-peptide complex with compounds at room temperature, a mixture of 40 µg/mL each streptavidin-coated donor and nickel chelate acceptor AlphaScreen beads (final 10 µg/mL) was added in a 1ul dispense for a final volume of 4ul, followed by a brief centrifugation (1000 rpm, 1 min). Plates were incubated protected from the light for 20 min at room temperature. Microplates were then read on an EnVision multilabel plate reader using the 1,536 plate HTS AlphaScreen aperture (excitation time 80 ms, measurement time 240 ms).
On the % scale 0 is the no-effect control and ±100 the full control effect; potency means the concentration at half of the fitted maximal effect.

Row | Structure (SMILES) | activity change, negative = inhibition | Potency
1 | O=C(OCC#CCSc1nnc(-c2ccco2)o1)c1ccc(F)cc1 | 23.8% | –
2 | Cc1cccc(C)c1-n1c(C)cc(/C=C2\C(=O)NN(c3ccccc3)C2=O)c1C | – | 22.4 µM (active)
3 | Cc1ccc(S(=O)(=O)N2CCN(S(=O)(=O)N3CCOCC3)CC2)cc1 | -9.43% | –
4 | CC(C)c1ccc2oc(-c3cc(NC(=O)c4cccs4)ccc3Cl)nc2c1 | -2.99% | –
5 | Cc1cccc(N2CCN(C(=O)c3cc4c(=O)oc5ccccc5c4s3)CC2C)c1 (centres undefined) | -25.3% | –
6 | CCc1ccc(NS(=O)(=O)c2ccc3[nH]cc(C(=O)NCCc4cccc(C)c4)c(=O)c3c2)cc1 | -5.77% | –
7 | Cc1ccc(NC(=O)CSc2nc3c([nH]c4ccccc43)c(=O)n2-c2ccccc2)cc1Cl | -10% | –
8 | Cc1ccc(NC(=O)Cc2ccc(NC(=O)N3CCCCc4ccccc43)cc2)cc1 | -23% | –
9 | O=C(Nc1ccccc1Cl)N1CCC(CN2CCCCC2)CC1 | 3.85% | –
10 | COc1ccc2oc(-c3ccc(C)c(NC(=O)c4sc5ccccc5c4Cl)c3)nc2c1 | -20.1% | –
11 | O=S(=O)(c1ccccc1)c1nc(-c2ccccc2F)oc1NCc1cccnc1 | -32.6% | –
12 | Cc1cc(=O)oc2cc(OC(C)C(=O)Nc3ccc(N4CCOCC4)cc3)ccc12 (centres undefined) | – | 89.1 µM (active)
13 | O=C(N/N=C/c1ccc(Cl)cc1)c1nc2ccc([N+](=O)[O-])cc2c(=O)[nH]1 | – | 28.2 µM (active)
14 | COc1ccccc1OCC(=O)OCc1cc(-c2ccco2)on1 | -15.5% | –
15 | COc1ccc(NS(=O)(=O)c2cc3c4c(c2)CC(=O)N4CCC3)cc1Cl | -14% | –
16 | CCc1cccc(OC2OC(CO)C(O)C(O)C2NC(C)=O)c1 (centres undefined) | -1.03% | –
17 | Cc1onc(-c2ccc(F)cc2F)c1C(=O)Nc1cccc(C(F)(F)F)c1 | 11% | –
18 | CCCCCCCCCOC1OC(CO)C(O)C(O)C1NC(C)=O (centres undefined) | -7.22% | –
19 | CCCC12CN3CC(C)(CN(C1)C3c1ccccc1Cl)C2=O (centres undefined) | 2.75% | –
20 | CCCCOc1ccc(C(=O)N2CC(=O)Nc3ccc(Br)cc3C2c2ccc(F)cc2)cc1 (centres undefined) | -23.9% | –
21 | CC(=O)NC(c1cccs1)c1cc(Cl)c2cccnc2c1O (centres undefined) | -29.9% | –
22 | COc1ccc2c(c1)c(N1CCCC1=O)c(C(=O)Nc1ccc(OC)c(Cl)c1)n2C | -28.3% | –
23 | CCCCN(CC)CCCNC(=O)Cn1ncc2c([nH]c3ccc(C)cc32)c1=O | -26.9% | –
24 | CC(C)c1ccc(C(=O)NCCCc2ccccc2)cc1 | 14.9% | –
25 | O=C(O)c1ccc(-n2nc(-c3ccccc3)c3ccccc3c2=O)cc1 | -7.69% | –

Row | Structure (SMILES) | activity change, negative = inhibition | Potency
26 | COc1ccc2cc(C3=CC(=O)C[C@H](c4ccc5c(c4)OCO5)C3)ccc2c1 | -26.8% | –
27 | Cc1ccc(Cl)cc1N1CCN(C(=O)c2cccn3c(=O)c4cc(Cl)ccc4nc23)CC1 | -21% | –
28 | CN(CC(=O)NCc1ccc(Cl)cc1)S(=O)(=O)c1cccs1 | – | 89.1 µM (active)
29 | COc1ccc2c(c1)c(=O)c(C(=O)c1ccccc1)cn2CC(=O)Nc1ccc2c(c1)OCCO2 | -21.2% | –
30 | CCN(C(=O)Cn1c(=O)nc(-c2ccccc2)c2cc(Cl)ccc21)c1cccc(C)c1 | -7.95% | –
31 | CC1=C/C(=N\OS(=O)(=O)c2ccccc2)C=CC1=O | – | 22.4 µM (active)
32 | COC(=O)c1cnc(Nc2cc(C)ccc2OC)c2ccccc12 | 61.9% | –
33 | CCOc1cc(C(=O)NCCc2csc3nc(-c4ccc(C)cc4)nn23)cc(OCC)c1OCC | 3.3% | –
34 | Cc1cc(OCCCCOc2ccc(C#N)cc2)ccc1[N+](=O)[O-] | 2.11% | –
35 | O=S(=O)(NC1CC1)c1ccc2c3c(cccc13)CC2 | – | 17.8 µM (active)
36 | COc1ccc(N2C(=O)CC(Sc3n[nH]c(-c4ccc(C)cc4)n3)C2=O)cc1 (centres undefined) | – | 2 µM (active)
37 | CCC1CCCCN1C(=S)Nc1ccc(C(C)=O)cc1 (centres undefined) | -17.2% | –
38 | COc1ccc(CN2CCNC(=O)C2CC(=O)N(C)Cc2ccccn2)cc1OC (centres undefined) | – | 14.1 µM (active)
39 | CSc1ncc(Cl)c(C(=O)Nc2ccc(S(=O)(=O)N3CCCC(C)C3)cc2)n1 (centres undefined) | -21.5% | –
40 | CCC(=O)Nc1nnc(S(=O)(=O)N(CC(C)C)c2ccccc2)s1 | -3.73% | –
41 | Fc1ccccc1/C=N/n1c(-c2cccnc2)n[nH]c1=S | – | 3.98 µM (active)
42 | COc1ccc(CCNC(=O)c2cn(C)c3ccc(S(=O)(=O)N(C)C4CCCCC4)cc3c2=O)cc1OC | -4.33% | –
43 | CC(C)n1c(=S)[nH]c2cc(C(F)(F)F)ccc21 | -16.9% | –
44 | Cn1cc(S(=O)(=O)N2CCCCCC2)cc1C(=O)N1CCN(c2ccc(F)cc2)CC1 | -32.9% | –
45 | O=C(c1ccc(Cl)cc1)c1ccc(OCC(O)CN2CCCCC2)cc1 (centres undefined) | -4.4% | –
46 | CSc1ccccc1-c1nnc(NC(=O)c2ccc3c(c2)OCCO3)o1 | -12% | –
47 | CCn1c2c(c(=O)n3ncc(C(=O)N4CCN(c5ccccc5)CC4)c13)CN(Cc1ccc(OC)cc1)CC2 | -16.6% | –
48 | O=C(O)c1cscn1 | – | 4.47 µM (active)
49 | COc1cccc(OC)c1C(=O)N1CCN(Cc2cccnc2)CC1 | – | 5.01 µM (active)
